# About 14,000 (4.5%) of roughly 310,000 compounds showed an effect of 50% or more. The effect is printed as a negative number. The list comes from a sample in which strong results are over-represented; it also holds similar structures and randomly drawn compounds.
# Biological target: human ether-à-go-go-related gene (hERG) potassium channel (human, UniProt Q12809)
# Assay: primary screen, population patch clamp on CHO cells stably expressing hERG; higher = less effect of the substance
# 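Also: peak tail current of the secondary pulse compared with the same well before compound.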
# Sequence of human ether-à-go-go-related gene (hERG) potassium channel (Q12809 whole entry, looked up): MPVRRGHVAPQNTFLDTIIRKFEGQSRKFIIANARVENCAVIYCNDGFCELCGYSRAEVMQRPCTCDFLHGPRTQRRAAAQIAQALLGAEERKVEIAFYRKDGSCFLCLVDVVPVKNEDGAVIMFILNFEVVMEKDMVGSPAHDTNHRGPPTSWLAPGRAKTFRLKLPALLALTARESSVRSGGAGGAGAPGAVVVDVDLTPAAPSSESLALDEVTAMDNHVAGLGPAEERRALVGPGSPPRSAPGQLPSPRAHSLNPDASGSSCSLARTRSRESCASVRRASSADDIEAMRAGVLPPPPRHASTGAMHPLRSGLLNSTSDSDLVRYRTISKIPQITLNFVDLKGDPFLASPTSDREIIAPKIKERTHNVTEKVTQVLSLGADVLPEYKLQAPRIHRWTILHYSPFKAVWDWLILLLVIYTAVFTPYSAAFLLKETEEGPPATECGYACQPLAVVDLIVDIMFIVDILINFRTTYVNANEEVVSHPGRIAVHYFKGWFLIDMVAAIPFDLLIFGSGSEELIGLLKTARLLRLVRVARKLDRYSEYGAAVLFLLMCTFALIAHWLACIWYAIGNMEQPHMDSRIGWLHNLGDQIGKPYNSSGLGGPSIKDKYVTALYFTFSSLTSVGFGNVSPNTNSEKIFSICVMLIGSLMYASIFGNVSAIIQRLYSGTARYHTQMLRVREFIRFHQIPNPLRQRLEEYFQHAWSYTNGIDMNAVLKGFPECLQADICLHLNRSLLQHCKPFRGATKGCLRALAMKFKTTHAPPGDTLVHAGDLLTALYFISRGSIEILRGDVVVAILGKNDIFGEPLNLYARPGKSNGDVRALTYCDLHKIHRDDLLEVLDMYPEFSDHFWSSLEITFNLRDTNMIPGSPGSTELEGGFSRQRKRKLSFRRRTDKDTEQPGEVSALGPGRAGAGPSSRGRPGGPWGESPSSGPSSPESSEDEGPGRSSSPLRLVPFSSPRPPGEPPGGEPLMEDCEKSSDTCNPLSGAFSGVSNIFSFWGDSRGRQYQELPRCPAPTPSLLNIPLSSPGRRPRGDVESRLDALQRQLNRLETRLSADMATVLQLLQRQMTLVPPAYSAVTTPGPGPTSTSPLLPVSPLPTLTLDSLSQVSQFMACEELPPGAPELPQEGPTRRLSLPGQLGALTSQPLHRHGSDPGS
row,SMILES,"hERG current change (%, negative = inhibition) at 10uM"
1,COc1cc(OC)c(N(C)C(=O)c2cc3c(s2)-c2ccccc2S(=O)(=O)C3)cc1Cl,-13.2%
2,O=C(c1cccc(C(=O)N2CCN(c3ccccc3)CC2)c1)N1CCN(c2ccccc2)CC1,-41.7%
3,Cc1ccc(C(=O)c2oc3ccc(Cl)cc3c2NC(=O)CN2CCN(C)CC2)cc1,-74.3%
4,Cc1ccc(NC(=O)CSc2nnc(Cc3ccccc3)c(=O)[nH]2)c(C)c1,-51.4%
5,CN(C)S(=O)(=O)c1ccc(NC(=S)NC(=O)C2CCC2)cc1,10.3%
6,CCOc1c2ccc(C(=O)NCc3ccc4c(c3)OCO4)cc2nn1C,17.6%
7,COc1cccc(-c2cc(C(=O)NN3CCOCC3)c3ccccc3n2)c1,-24.3%
8,CCOC(=O)C1CCCN(C(=O)Cn2nc(C)n3c(cc4c(OC)cccc43)c2=O)C1 (stereo not drawn),-6.37%
9,O=C(NCCCn1ccnc1)/C(=C\c1cccnc1)NC(=O)c1ccco1,-0.164%
10,Cl.Nc1ccc2c(c1)OCCOCCOCCOCCOCCO2,-33.5%
11,COc1ccc(NC(=O)C2CCN(C(=O)c3ccc(OC)cc3)CC2)cc1,-72.2%
12,Cc1ccc(C(=O)N2CCN(c3ccccc3)CC2)cc1S(=O)(=O)N1CCCC1,-31.2%
13,O=C1Nc2ccc(Br)cc2C(c2ccccc2)=NC1O (stereo not drawn),13.1%
14,Cc1ccc(NCc2nnc(SCCN3CCCCC3)n2CC2CCCO2)cc1Cl (stereo not drawn),-92.4%
15,Cc1cccn2c(=O)c3cc(C(=O)NC4CCCCC4)n(C)c3nc12,12.5%
16,CCN1CCCC1CNC(=O)c1cc2c(-c3ccc(Cl)cc3)nn(C)c2s1 (stereo not drawn),-62.4%
17,Cc1c(Cl)cccc1NC(=O)CCN1CCCCCC1,-3.92%
18,CC(C)CC1C(C#N)=C(N)SC(N)=C1C#N,15.9%
19,O=C(Nc1ccc2ccccc2c1)c1ccc(NS(=O)(=O)c2ccc(Br)s2)cc1,12%
20,O=C(NC1CCCC1)C(c1cccs1)N(C(=O)c1ccco1)c1ccc2c(c1)OCO2 (stereo not drawn),-33.5%
21,N#Cc1ccc(OCC(=O)NCCN2CCOCC2)cc1,-11.7%
22,CN(C)CCNC(=O)c1ccc2c(c1)NC(=O)c1ccccc1S2,17.3%
23,CC(C)CCN1CCN(Cc2ccon2)CC1CCO (stereo not drawn),4.53%
24,CCc1cccc(NC(=O)CCS(=O)(=O)c2cc3c(cc2C)NC(=O)CO3)c1,-14.1%
25,CC1(C)C(CO)=CC(=O)C2=C1SCC(=O)N2,-16.3%
26,COc1ccc2c(c1)sc(N)[n+]2Cc1cc(C)cc2cccnc12.[Br-],-74%

row,SMILES,"hERG current change (%, negative = inhibition) at 10uM"
1,O=C(NC1CCCCC1)N1CCC(c2nc3ccc(Cl)cc3[nH]2)CC1,-34.3%
2,CCN(Cc1ccccc1)C(=O)COC(=O)c1cc(=O)[nH]c2ccccc12,-4.27%
3,CC(C)(C)NS(=O)(=O)c1ccc(CCC(=O)NCc2ccco2)cc1,2.7%
4,Cc1ccc(-c2nnc(N3CCCCC3)c3ccccc23)cc1,-11.2%
5,Cl.N=c1n(CCN2CCCC2)c2ccccc2n1CC(O)c1ccc(Cl)c(Cl)c1 (stereo not drawn),-91.4%
6,Br.C1=C(c2ccccc2)N2CCN=C2S1,-7.6%
7,O=C(NCCN1CCOCC1)c1cc(-c2ccccc2Cl)nc2ccccc12,-15%
8,COC(=O)c1ccc([C@@H]2C[C@H]3CN(Cc4cccnc4)C(=O)[C@]34CCCN24)cc1,-1.19%
9,COC(=O)c1sccc1-n1cc(C#N)c(=O)n(C)c1=O,17.9%
10,O=C(COc1ccc(Br)cc1CO)Nc1ccccc1F,-2.36%
11,O=C(/C=C/c1ccc(Cl)cc1)NC1CC2CCC1C2 (stereo not drawn),-53.1%
12,O=S(=O)(O/N=C1\CCCc2ccccc21)c1ccccc1,7.59%
13,CNCCc1ccc(OC)c(OC)c1,19.4%
14,COc1ccc(/C=C(\NC(=O)c2ccc(C)cc2)C(=O)N2CCCCC2)cc1,-55.2%
15,CSc1ccc(CN(C)C(=O)CSCC(=O)Nc2cc(C)on2)cc1,6.59%
16,CCN(CC)c1ccc(N2C(=NC(=O)C3CCCO3)SC3CS(=O)(=O)CC32)cc1 (stereo not drawn),3.6%
17,COc1ccc(OCC(=O)Nc2ccc3c(c2)nc(CN2CCCC2)n3C)cc1,-26.9%
18,Cc1ccc(C(O)CN2C3=NCCN3c3ccccc32)cc1.Cl (stereo not drawn),-61.1%
19,O=C(c1ccc2c(=O)n3c(nc2c1)CCCCC3)N1CCCCC1,17.5%
20,CCOC(=O)/C=c1\s/c(=C\c2ccc(C(F)(F)F)cc2)c(=O)n1CC(=O)NCc1ccco1,5.47%
21,N#CC(c1ccccn1)c1ncc(C(F)(F)F)cc1Cl (stereo not drawn),23.5%
22,Cc1noc(C(=O)Nc2c(C)nn(Cc3ccccc3)c2C)c1Cl,4.71%
23,NNC(=O)c1ccc(Cl)cc1,2.74%
24,COc1cccc(CN2CCN(C3CSCCSC3)CC2CCO)c1 (stereo not drawn),-13%
25,O=C(NN1CCOCC1)c1cc(-c2ccc(Cl)c(Cl)c2)nc2ccccc12,10.8%
